For part of these data: Entries with a potency or affinity are not part of this list. Activity calls are given as the source filed them.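 How the source made its calls, unless noted: active means calcium signal cut by more than 3 SD below the full-agonist control yet still positive, in both repeats and the earlier primary screen; inactive means the rest.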
Columns and labels:
[1] = test system: TRPC4 beta (transient receptor potential cation channel C4), mouse; experiment: activators of mouse TRPC4 channel, confirmation, cell-based, Fluo4 calcium, HEK293 TRPC4beta/mu-opioid, duplicates, 10 µM (AID 2426;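 active means fluorescence ratio normalized to control raised more than 50% in primary screen plus both repeat runs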;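 on activation: percent rise of integrated ratio over buffer wells lacking compound which define 0%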); conditions: Fluo4 calcium fluorescence, at 10 µM; hits give high values
[2] = test system: transient receptor potential cation channel C4 beta (TRPC4), mouse; experiment: activators of mouse TRPC4 channel, confirmation, cell-based, second round, Fluo4, HEK293 TRPC4beta/mu-opioid, 1 µM (AID 2461;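 active means primary screen active and over 50% activation in each of two duplicate runs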;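 on activation: 0% = wells without test compound as baseline of integrated fluorescence ratio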); conditions: Fluo4 calcium fluorescence, at 1 µM; hits give high values
[3] = test system: TRPC4 (transient receptor potential cation channel C4 beta), mouse; experiment: positive allosteric modulators of mouse TRPC4, confirmation, cell-based, second round, Fluo-4, HEK293 TRPC4beta/mu-opioid, 1 µM (AID 2554;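 active means primary screen hit whose fluorescence ratio, in both repeats, exceeds the weak agonist control mean by 3 SD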); conditions: DAMGO EC20, Fluo-4 calcium flux, at 1 µM; hits give high values
[4] = test system: TRPC4 beta (transient receptor potential cation channel C4), mouse; experiment: positive allosteric modulators of mouse TRPC4, confirmation, cell-based, Fluo-4, HEK293 TRPC4beta/mu-opioid (AID 2555;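 active means primary screen hit whose calcium fluorescence ratio, in both repeats, exceeds the weak agonist control mean by 3 SD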); conditions: DAMGO EC20, Fluo-4 calcium flux, at 10 µM; hits give high values
[5] = target: Short transient receptor potential channel 4 (Mus musculus) (UniProt Q9QUQ5); experiment: inhibitors of mouse TRPC4 channel, confirmation, cell-based, Fluo4, HEK293 TRPC4beta/mu-opioid (AID 2636); conditions: DAMGO, Fluo4 calcium flux, at 10 µM; hits give high values
[6] = target: Short transient receptor potential channel 4 (Mus musculus) (UniProt Q9QUQ5); experiment: inhibitors of mouse TRPC4 channel, confirmation, cell-based, second round, Fluo4, HEK293 TRPC4beta/mu-opioid, 1 µM (AID 2637;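 active means calcium signal ratio cut to more than 3 SD under the fully stimulated control mean yet still positive, in both repeats and the primary screen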); conditions: Fluo4 calcium flux, DAMGO, at 1 µM; hits give high values
[7] = target: Short transient receptor potential channel 4 (Mus musculus) (UniProt Q9QUQ5); experiment: TRPC4 positive allosteric modulators, dose response, cell-based, HEK293 TRPC4/mu-opioid, Fluo-4 calcium, EC20 DAMGO (AID 434941;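 active means earlier screen potentiator hit that boosts the TRPC4 ion channel at some dose, with a dose response; inactive means no potentiation, no dose response, or not a prior hit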;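 further: calcium entry triggered by an EC20 dose of DAMGO at the co-expressed mu-opioid receptor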)
[8] = target: Short transient receptor potential channel 4 (Mus musculus) (UniProt Q9QUQ5); experiment: mouse TRPC4 channel inhibitors, dose response, cell-based, HEK293 TRPC4/mu-opioid, Fluo-4 calcium (AID 434942;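 active means primary screen inhibitor hit that blocks the TRPC4 channel at some tested dose, yielding a dose curve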)
[9] = target: Short transient receptor potential channel 6 (Mus musculus) (UniProt Q61143); experiment: inhibition of mouse TRPC6 channel, confirmation, selectivity assay for TRPC4 inhibitor project, cell-based, HEK293, membrane potential dye, duplicate (AID 434948;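 active means active in primary screen and both duplicates, each dropping signal beyond three positive-control SD with fluorescence still positive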); conditions: HEK293 TRPC6, membrane potential dye fluorescence, at 10 µM, stimulated with maximal-effect acetylcholine; hits give high values
[10] = target: Short transient receptor potential channel 6 (Mus musculus) (UniProt Q61143); experiment: activation of mouse TRPC6 channel, confirmation, selectivity assay for TRPC4 activator project, cell-based, HEK293, membrane potential dye, duplicate (AID 434950;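 active means membrane potential signal rise above negative control mean plus 3 SD in both duplicates, also active in the earlier TRPC4 screen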;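 on activation: 0% = buffer only wells and 100% = acetylcholine maximal-effect wells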); conditions: HEK293 TRPC6, membrane potential fluorescence, at 10 µM; hits give high values
[11] = target: Short transient receptor potential channel 6 (Mus musculus) (UniProt Q61143); experiment: TRPC6 potentiation by TRPC4 potentiator hits, confirmation, selectivity assay for TRPC4 potentiator project, HEK293 cells, membrane potential dye, duplicate (AID 434952;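 active means compound raising the membrane signal above positive-control mean plus 3 SD in both repeats, and a primary screen hit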); conditions: HEK293 TRPC6, membrane potential dye fluorescence, at 10 µM, maximal acetylcholine added after compound; hits give high values
[12] = target: Short transient receptor potential channel 4 (Mus musculus) (UniProt Q9QUQ5); experiment: calcium flux activators in TRPC4/5HT1a cells, counter-screen for TRPC4 activator project, cell-based, second counter screen, HEK293 TRPC4/5HT1a, Fluo-4 (AID 434977;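 active means calcium signal rise above buffer-control mean plus 5 SD in both duplicates, and also a hit in the primary screen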;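 on activation: plate controls were assay buffer for no effect and maximal serotonin response for full effect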); conditions: Fluo-4 calcium flux, at 10 µM; hits give high values
[13] = calcium flux inhibitors in TRPC4/5HT1a cells, confirmation, counter-screen for TRPC4 inhibitor project, cell-based, second counter screen, HEK293 TRPC4/5HT1a, Fluo-4 (AID 434978;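 active means primary screen active whose calcium signal fell more than 3 SD beyond the full-serotonin control mean in both duplicate plates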;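 further: serotonin given first at submaximal then at maximal dose after compound preincubation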); conditions: Fluo-4 calcium flux, at 10 µM, serotonin added to trigger calcium flux; hits give high values
[14] = test system: TRPC4 (mouse), co-expressed with 5HT1a in HEK293; experiment: calcium flux potentiators in TRPC4/5HT1a cells, confirmation, counter-screen for TRPC4 potentiator project, cell-based, second counter screen, HEK293 TRPC4/5HT1a, Fluo-4 (AID 434979;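 active means signal rise over 3 SD above mean of control wells given weak agonist, in both repeats and first screen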); conditions: Fluo-4 calcium flux, at 10 µM, serotonin added at its EC20 dose; hits give high values
[15] = calcium flux activation in mu-opioid HEK293 cells, confirmation, counter-screen for TRPC4 activator project, cell-based, HEK293 mu-opioid receptor line (AID 449723;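 active means hit in primary screen, with calcium signal over 5 SD above buffer well mean in both duplicates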;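 further: counter screen cells carry the mu-opioid receptor alone and lack TRPC4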); conditions: Fluo-4 calcium fluorescence, at 10 µM; hits give high values
[16] = calcium flux enhancement in mu-opioid HEK293 cells, confirmation, counter-screen for TRPC4 allosteric potentiator project, cell-based, HEK293 mu-opioid receptor line (AID 449724;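 active means calcium signal rise more than 3 SD above the low-dose agonist control mean, in both duplicate plates and the primary screen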); conditions: Fluo-4 calcium flux, at 10 µM, compound added before EC20 DAMGO stimulus; hits give high values

Measured: activation

Chain of Short transient receptor potential channel 4 (Mus musculus) (Q9QUQ5 whole entry, looked up): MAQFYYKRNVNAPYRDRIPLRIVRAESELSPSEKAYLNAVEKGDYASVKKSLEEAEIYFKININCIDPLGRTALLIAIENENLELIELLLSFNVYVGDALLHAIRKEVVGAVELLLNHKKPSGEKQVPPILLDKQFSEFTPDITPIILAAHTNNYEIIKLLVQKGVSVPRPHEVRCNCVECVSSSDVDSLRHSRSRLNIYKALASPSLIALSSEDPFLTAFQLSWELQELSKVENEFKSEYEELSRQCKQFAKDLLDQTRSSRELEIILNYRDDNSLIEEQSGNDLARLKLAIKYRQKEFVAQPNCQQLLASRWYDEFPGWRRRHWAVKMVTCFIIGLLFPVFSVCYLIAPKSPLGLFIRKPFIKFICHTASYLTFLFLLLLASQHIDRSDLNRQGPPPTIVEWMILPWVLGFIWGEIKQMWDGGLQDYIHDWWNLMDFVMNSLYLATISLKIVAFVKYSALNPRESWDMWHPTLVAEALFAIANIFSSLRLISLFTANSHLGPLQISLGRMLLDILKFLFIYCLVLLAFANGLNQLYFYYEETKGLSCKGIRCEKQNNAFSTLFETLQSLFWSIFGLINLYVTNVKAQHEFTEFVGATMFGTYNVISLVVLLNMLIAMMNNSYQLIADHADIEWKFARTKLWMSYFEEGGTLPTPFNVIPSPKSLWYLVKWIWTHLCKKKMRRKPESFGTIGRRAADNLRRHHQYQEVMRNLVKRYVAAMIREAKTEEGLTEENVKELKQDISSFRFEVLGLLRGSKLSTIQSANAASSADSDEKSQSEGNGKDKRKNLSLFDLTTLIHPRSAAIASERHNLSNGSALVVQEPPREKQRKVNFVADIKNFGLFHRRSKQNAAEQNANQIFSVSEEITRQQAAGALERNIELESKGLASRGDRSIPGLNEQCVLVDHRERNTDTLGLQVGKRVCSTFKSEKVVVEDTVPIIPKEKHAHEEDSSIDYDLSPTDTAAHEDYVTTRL
Chain of Short transient receptor potential channel 6 (Mus musculus) (Q61143 whole entry, looked up): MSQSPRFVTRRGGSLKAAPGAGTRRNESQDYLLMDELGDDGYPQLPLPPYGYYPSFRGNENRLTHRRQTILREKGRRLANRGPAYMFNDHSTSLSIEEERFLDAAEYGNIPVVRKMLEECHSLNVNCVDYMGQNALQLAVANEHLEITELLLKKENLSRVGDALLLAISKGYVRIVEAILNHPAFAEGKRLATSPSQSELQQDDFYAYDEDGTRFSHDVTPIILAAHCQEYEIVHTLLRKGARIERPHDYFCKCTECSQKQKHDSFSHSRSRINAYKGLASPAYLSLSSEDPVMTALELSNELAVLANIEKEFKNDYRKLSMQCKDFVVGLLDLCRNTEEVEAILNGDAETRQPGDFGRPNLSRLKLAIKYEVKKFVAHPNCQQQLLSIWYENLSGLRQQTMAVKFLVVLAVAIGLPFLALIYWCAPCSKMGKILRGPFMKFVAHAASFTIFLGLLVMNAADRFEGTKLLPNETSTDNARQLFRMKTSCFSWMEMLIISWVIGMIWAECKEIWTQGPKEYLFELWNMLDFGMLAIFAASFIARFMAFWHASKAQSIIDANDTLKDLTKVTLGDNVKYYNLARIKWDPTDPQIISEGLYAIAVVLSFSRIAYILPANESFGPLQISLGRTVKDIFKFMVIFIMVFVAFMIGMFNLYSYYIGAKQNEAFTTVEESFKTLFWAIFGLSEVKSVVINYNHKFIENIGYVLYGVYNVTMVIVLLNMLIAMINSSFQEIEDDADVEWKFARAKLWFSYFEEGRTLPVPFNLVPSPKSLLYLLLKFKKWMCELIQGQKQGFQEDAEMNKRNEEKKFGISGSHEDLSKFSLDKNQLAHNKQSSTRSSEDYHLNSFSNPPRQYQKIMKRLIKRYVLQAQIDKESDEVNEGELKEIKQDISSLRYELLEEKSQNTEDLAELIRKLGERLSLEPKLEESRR

CC(CN1CCCC(C(N)=O)C1)c1ccccc1 (stereo not given)
inactive: [3] | [4] | [5] | [6] | [7] | [8] | [9] | [11] | [13] | [14] | [15] | [16]
active: [1] 147% | [2] 65% | [10] 30.5% | [12] 42%

CCN(Cc1ccccc1)S(=O)(=O)c1ccc(C(=O)N(CCCN(C)C)c2nc3c(F)cccc3s2)cc1
inactive: [2] | [3] | [4] | [5] | [6] | [7] | [8] | [9] | [10] | [11] | [12] | [13] | [14] | [15] | [16]
active: [1] 76%

COc1ccc(-n2nc(C(=O)NCC(=O)NCCCN3CC(C)CC(C)C3)c3ccccc3c2=O)cc1Cl (stereo not given)
active: [12] 12.2%
inactive: [1] | [2] | [3] | [4] | [5] | [6] | [7] | [8] | [9] | [10] | [11] | [13] | [14] | [15] | [16]

O=C(CC1C(=O)NCCN1Cc1ccc(-c2ccccc2)cc1)NCCc1ccccn1 (stereo not given)
inactive: [2] | [3] | [4] | [5] | [6] | [7] | [8] | [9] | [10] | [11] | [13] | [14] | [15] | [16]
active: [1] 142% | [12] 34%

COc1ccc(C(CNC(=O)CSc2ccccc2C)N(C)C)cc1 (stereo not given)
active: [1] 74% | [2] 73% | [10] 55%
inactive: [3] | [4] | [5] | [6] | [7] | [8] | [9] | [11] | [12] | [13] | [14] | [15] | [16]

CCOC(=O)C1(Cc2cccc(F)c2)CCN(Cc2cnn(CC)c2C)CC1
active: [1] 100% | [2] 94% | [10] 64%
inactive: [3] | [4] | [5] | [6] | [7] | [8] | [9] | [11] | [12] | [13] | [14] | [15] | [16]

CN1CCN(c2ccc(NC(=O)COc3cccc4ccccc34)cc2)CC1
inactive: [2] | [3] | [4] | [5] | [6] | [7] | [8] | [9] | [10] | [11] | [12] | [13] | [14] | [15] | [16]
active: [1] 135%

CCn1c(N2CCN(C(=S)NCCc3ccccc3)CC2)nc2ccccc21
inactive: [1] | [2] | [3] | [4] | [5] | [6] | [7] | [8] | [9] | [10] | [11] | [13] | [14] | [15] | [16]
active: [12] 21%

COc1c(C)cc(C(=O)C2CCCN(Cc3cccc4nccnc34)C2)cc1C (stereo not given)
inactive: [2] | [3] | [4] | [5] | [6] | [7] | [8] | [9] | [11] | [13] | [14] | [15] | [16]
active: [1] 108% | [10] 24% | [12] 37.7%

Cc1cccc(OCCOCCN2CCNCC2)c1C
active: [1] 167% | [2] 69% | [10] 35% | [12] 65.6%
inactive: [3] | [4] | [5] | [6] | [7] | [8] | [9] | [11] | [13] | [14] | [15] | [16]

CCCN(CCC)CCCNC(=O)c1cc2c(-c3ccc(OC)c(OC)c3)nn(C)c2s1
inactive: [3] | [4] | [5] | [6] | [7] | [8] | [9] | [10] | [11] | [13] | [14] | [15] | [16]
active: [1] 97% | [2] 78% | [12] 38.6%

CN(C)C(CNC(=O)NC1CCCCC1)c1cccnc1 (stereo not given)
inactive: [3] | [4] | [5] | [6] | [7] | [8] | [9] | [11] | [12] | [13] | [14] | [15] | [16]
active: [1] 79% | [2] 98% | [10] 29.5%

CC(C)(C)[C@H]1C=C(C(=O)NCc2ccccc2)O[C@@H](OCc2ccc(CO)cc2)C1
active: [1] 68% | [10] 24.5%
inactive: [2] | [3] | [4] | [5] | [6] | [7] | [8] | [9] | [11] | [12] | [13] | [14] | [15] | [16]

CCOc1ncccc1C(=O)NCC(c1ccccc1)N(C)C (stereo not given)
inactive: [2] | [3] | [4] | [5] | [6] | [7] | [8] | [9] | [11] | [12] | [13] | [14] | [15] | [16]
active: [1] 155% | [10] 61%

CN(C)CCCN(C(=O)c1ccc(S(=O)(=O)N2CCc3ccccc3C2)cc1)c1nc2c(F)cc(F)cc2s1
active: [1] 73%
inactive: [2] | [3] | [4] | [5] | [6] | [7] | [8] | [9] | [10] | [11] | [12] | [13] | [14] | [15] | [16]

From PubChem BioAssay
